Data reported in PubChem BioAssay (NCI).
“And” between values parts separate entries of the source, which are not always exact repeats. Equal entries are not always repeated. Compounds without any hit were thinned out: in the full panel of roughly 83,000, 20% have a hit.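 Single-concentration screen, 48 h exposure, 96-well plates. Endpoint: percent growth. Below 10 = active.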

Columns and labels:
Test in all cases: NCI-60 one-dose screen, 48 h (100 = growth as untreated, 0 = no growth, -100 = all killed)
Details in all cases: 10 µM unless noted
[1] = test system: HCT-15 colon
[2] = test system: HT29 colon
[3] = test system: SNB-75 CNS
[4] = test system: SNB-19 CNS
[5] = test system: PC-3 prostate
[6] = test system: SK-MEL-5 melanoma
[7] = test system: UACC-62 melanoma
[8] = test system: LOX IMVI melanoma
[9] = test system: SK-MEL-2 melanoma
[10] = test system: EKVX NSCLC
[11] = test system: SN12C renal
[12] = test system: UO-31 renal
[13] = test system: TK-10 renal
[14] = test system: ACHN renal
[15] = test system: CAKI-1 renal
[16] = test system: A498 renal
[17] = test system: CCRF-CEM leukemia
[18] = test system: MOLT-4 leukemia
[19] = test system: U251 CNS
[20] = test system: SK-MEL-28 melanoma

Measured: growth

ON=C(C1CCCCC1)C1CCCCC1
inactive: [1] 106% | [2] 103% | [3] 87.3% | [4] 100% | [5] 98.1% | [6] 108% | [7] 91.8% | [8] 95.6% | [9] 107% | [10] 97.8% | [11] 99.9% | [12] 89.3% | [13] 90.2% | [14] 101% | [15] 87.4% | [16] 94.7% | [17] 99.8% | [18] 114%

C=CCN1C(=O)c2ccccc2C1=O
inactive: [1] 109% | [2] 122% | [3] 95.9% | [4] 98.1% | [19] 101% | [5] 96.6% | [6] 101% | [7] 90.8% | [8] 94.7% | [9] 101% | [10] 104% | [11] 87.4% | [12] 78.3% | [13] 98.3% | [14] 102% | [15] 93.2% | [16] 92% | [17] 93.3% | [18] 102%

OC(CC(c1ccccc1)c1cccc2ccccc12)(c1ccccc1)c1ccccc1 (centres undefined)
inactive: [1] 78.9% and 68.3% | [2] 68.2% and 52.6% | [3] 103% and 74.6% | [4] 95.5% and 94.7% | [19] 90.4% and 87.7% | [5] 60.6% and 56.4% | [6] 88.3% and 95.5% | [7] 76.7% and 79.4% | [8] 80.5% and 74.8% | [9] 77.9% and 74.5% | [10] 79.8% and 54.9% | [11] 91.3% and 84.9% | [12] 70.2% and 57.4% | [13] 75.9% and 82.7% | [14] 83.9% and 93% | [15] 64.6% and 57% | [16] 73.4% and 89.7% | [17] 38.5% and 83.4% | [18] 77.3% and 52.7%

CSc1nc(N)c(N)c(N)n1
inactive: [1] 111% | [2] 88.8% | [3] 97.5% | [4] 100% | [5] 71.4% | [6] 101% | [7] 101% | [8] 101% | [20] 113% | [9] 104% | [10] 105% | [11] 99.4% | [12] 93% | [13] 111% | [14] 110% | [15] 97.8% | [16] 94.5% | [17] 64.7% | [18] 83%

CCC/C(=N/NC(N)=O)c1ccco1
inactive: [1] 103% | [2] 93.7% | [3] 75.2% | [5] 86.8% | [6] 99.5% | [7] 92.7% | [8] 98.1% | [20] 97.7% | [9] 94.8% | [10] 89.7% | [11] 93% | [12] 90.6% | [13] 88.3% | [14] 94.9% | [15] 92.7% | [16] 68.1% | [17] 97.8% | [18] 80.3%

NCCSSC/C=C\CSSCCN
inactive: [1] 102% | [2] 106% | [3] 91.6% | [19] 92.1% | [5] 78.3% | [6] 97.2% | [7] 105% | [8] 97.5% | [9] 113% | [10] 123% | [11] 98.6% | [12] 80% | [13] 107% | [15] 101% | [16] 88.9% | [17] 95.8% | [18] 98%

COc1cc2c(cc1O)C(=O)CCCC2
inactive: [1] 95.3% | [2] 97.2% | [3] 89.3% | [19] 96.8% | [5] 87.6% | [6] 102% | [7] 106% | [8] 90.8% | [20] 111% | [9] 98% | [10] 81.6% | [11] 111% | [12] 90.4% | [13] 110% | [14] 96.9% | [15] 73.3% | [16] 116% | [17] 97.7% | [18] 83.9%
